In PubChem BioAssay AID2314 (National Center for Advancing Translational Sciences (NCATS), 2010):
Hit rate of the full screen: of about 300,000 compounds, about 37,000 (12%) were called active. The full list was thinned out, with actives kept by preference. A number with no mark means an inactive call. Rule as the data show it: active = max response mostly above about 13% (no sharp cut-off); inactive = mostly below about 14%.

Experiment: Cycloheximide Counterscreen for Small Molecule Inhibitors of Shiga Toxin; also: read at 38.3 µM for the half of the compounds with a filed dose; 0% is about no effect
Settings: cell reporter, cycloheximide protein synthesis inhibition counterscreen; active compounds read high

SMILES | max response
Cc1ccc([N+](=O)[O-])cc1S(=O)(=O)N1CCCN(C)CC1 | -0.621%
CC(C)Nc1nnc(SCC(=O)/C=C2\N(C)c3ccccc3C2(C)C)s1 | 5.97%
C=C(C)C1CC=C(C)/C(=N\NC(=O)CNc2ccccc2OC)C1 (stereo unspecified) | -1.85%
Cc1c(NC(=O)Nc2ccccc2)cccc1[N+](=O)[O-] | -0.54%
CC(C)(C)NC(=O)NC(=O)COC(=O)Cc1ccc(Cl)cc1Cl | 2.66%
CCOC(=O)N1CCN(CC(=O)Nc2cc(C)nn2-c2nc3ccccc3s2)CC1 | 2.1%
CS(=O)(=O)N1CCc2nc(-c3ccccc3)sc2C1 | 47.1% (active)
Oc1ccc(-c2c(-c3ccccc3)nn3c(C(F)(F)F)cc(C(F)(F)F)nc23)cc1 | -7.49%
O=C(C(Cc1ccccc1)n1cccc1)N1CCN(C2CCCCC2)CC1 (stereo unspecified) | -4.26%
COC(=O)COc1ccc2c(=O)c(Oc3ccccc3Br)coc2c1 | 1.67%
COc1ccc(CCNC(=O)c2ccco2)cc1 | 33% (active)
N/C(=N\S(=O)(=O)c1cc(C(F)(F)F)cc(C(F)(F)F)c1)c1cccs1 | 0.609%
O=C1CCC(CCC(=O)N2CCCC(C(=O)c3ccc(Cl)cc3)C2)=NN1 (stereo unspecified) | 8.2%
NC1=NC(=O)C(Cc2cccc(Cl)c2)S1 (stereo unspecified) | 13%
CCCn1nnnc1NCc1ccc(OC)cc1 | -1.31%
Cc1ccccc1-n1cc(CNC(=O)CC2C(=O)NCCN2C/C=C/c2ccccc2)cn1 (stereo unspecified) | 0.457%
NNC(=O)c1nnn(-c2nonc2N)c1CN1CCCC1 | -0.43%
CC1CCC(NC(=O)c2ccc(N3CCCC3=O)cc2)CC1 (stereo unspecified) | 40.8% (active)
COC(=O)CCc1sc(Nc2ccc(Br)cc2)nc1-c1ccc(OC)cc1 | 11.1%
O=C(CCc1nnc2ccc(NCCCN3CCCC3=O)nn12)NCc1ccccc1Cl | -2.54%
Cc1cccc(NC(=O)Cn2cc(C(=O)c3ccco3)c3ccccc32)c1 | -2.38%
COc1ccc(NC(=O)c2ccco2)cc1NC(=O)c1ccc(C#N)cc1F | 1.08%
CC(=O)N1CCC(C(=O)Nc2nc(-c3ccccc3)ns2)CC1 | 0.624%
COc1ccc(C(C(=O)NC2CCCCC2)N(C(=O)Cc2c[nH]c3ccccc23)c2ccccc2)cc1OC (stereo unspecified) | -2.16%
COc1cccc(CNS(=O)(=O)c2csc(C(N)=O)c2)c1 | -4.05%
O=c1[nH]c(CN2CCOCC2)nc2cc(Cl)ccc12 | 13% (active)
